For one sequence, binding signal results are on record in paper PMC7862700, “An all-to-all approach to the identification of sequence-specific readers for epigenetic DNA modifications on cytosine”.

Assay in all cases: DAPPL (digital affinity profiling via proximity ligation, sequencing); 10 mM Tris-HCl pH 7.5, 50 mM NaCl, 1 mM DTT, 4% glycerol, room temperature, 30 min; GST-TFs on glutathione beads, 16-mer random dsDNA library, 0.1% formaldehyde crosslink after washing; high values mean tight binding
In one assay the target is T1, FLI1 (Homo sapiens, UniProt Q01543 1-452).
T1 sequence: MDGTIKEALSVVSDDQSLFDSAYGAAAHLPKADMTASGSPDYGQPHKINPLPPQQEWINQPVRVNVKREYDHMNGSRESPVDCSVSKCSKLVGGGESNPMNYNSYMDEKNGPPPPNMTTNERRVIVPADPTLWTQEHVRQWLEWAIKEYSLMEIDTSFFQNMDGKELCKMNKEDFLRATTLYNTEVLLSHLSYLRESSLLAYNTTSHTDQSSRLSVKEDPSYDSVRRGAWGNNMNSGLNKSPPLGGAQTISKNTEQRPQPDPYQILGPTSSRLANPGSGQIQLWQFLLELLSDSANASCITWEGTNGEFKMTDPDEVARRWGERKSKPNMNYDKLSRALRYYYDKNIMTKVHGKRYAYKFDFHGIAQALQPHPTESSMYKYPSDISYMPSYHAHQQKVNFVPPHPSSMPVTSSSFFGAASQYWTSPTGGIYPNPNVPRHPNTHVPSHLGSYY
Conditions: protein: recombinant; tags: N-terminal GST; dsDNA, one strand shown. Put shortly:
(§1)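 Pools of DNA-barcoded human transcription factors, expressed in yeast as GST fusions on glutathione beads and combined with a tag-only sample, were incubated with 200 nmole of a 16-mer random double-stranded DNA library. Incubation took 30 min at room temperature in Tris/NaCl/DTT/glycerol buffer and was followed by washing, 0.1% formaldehyde crosslinking, proximity ligation (BsaI/T4 ligase, 1 h, 37 °C), PCR amplification and sequencing on an Illumina NextSeq500. Binding signal is the ratio of a hexamer's read frequency for a factor to its frequency for the tag-only sample.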

The next assay concerns the target T2, ELK1 (Homo sapiens, UniProt P19419 1-428).
T2 sequence: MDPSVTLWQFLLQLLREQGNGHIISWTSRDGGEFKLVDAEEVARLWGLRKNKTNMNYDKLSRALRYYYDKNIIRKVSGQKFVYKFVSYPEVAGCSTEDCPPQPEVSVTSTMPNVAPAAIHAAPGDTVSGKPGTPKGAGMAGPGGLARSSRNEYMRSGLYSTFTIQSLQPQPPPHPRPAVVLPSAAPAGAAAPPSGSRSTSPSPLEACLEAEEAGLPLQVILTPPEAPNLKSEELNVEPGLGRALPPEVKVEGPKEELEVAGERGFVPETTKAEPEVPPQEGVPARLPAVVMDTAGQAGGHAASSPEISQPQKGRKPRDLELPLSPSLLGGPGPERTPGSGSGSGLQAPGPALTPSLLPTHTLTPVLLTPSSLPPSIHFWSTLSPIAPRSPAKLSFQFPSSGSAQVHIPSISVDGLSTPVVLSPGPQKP
The following applies: protein: recombinant; tags: N-terminal GST; dsDNA, one strand shown. In a few lines:
as §1

Another assay deals with T3, ERG (Homo sapiens, UniProt P11308 1-479).
T3 sequence: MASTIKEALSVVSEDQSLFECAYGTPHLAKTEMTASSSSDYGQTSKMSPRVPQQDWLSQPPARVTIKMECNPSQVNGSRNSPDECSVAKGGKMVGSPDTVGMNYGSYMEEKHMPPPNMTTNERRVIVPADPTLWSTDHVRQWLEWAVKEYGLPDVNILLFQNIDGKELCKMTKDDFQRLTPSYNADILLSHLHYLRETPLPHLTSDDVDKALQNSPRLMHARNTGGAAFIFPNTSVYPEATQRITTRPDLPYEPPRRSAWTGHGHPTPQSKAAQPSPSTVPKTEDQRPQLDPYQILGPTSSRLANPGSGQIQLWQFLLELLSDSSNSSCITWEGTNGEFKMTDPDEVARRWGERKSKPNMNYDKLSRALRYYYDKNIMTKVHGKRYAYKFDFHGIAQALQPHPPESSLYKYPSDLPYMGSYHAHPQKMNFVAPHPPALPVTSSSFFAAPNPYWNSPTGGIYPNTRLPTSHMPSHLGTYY
Conditions: protein: recombinant; tags: N-terminal GST; dsDNA, one strand shown. In a few lines: as §1

The target in another assay is ELF1 (Homo sapiens, UniProt P32519 1-619). The following applies: protein: recombinant; tags: N-terminal GST; dsDNA, one strand shown. Put shortly: as §1
ELF1, sequence (P32519 whole entry): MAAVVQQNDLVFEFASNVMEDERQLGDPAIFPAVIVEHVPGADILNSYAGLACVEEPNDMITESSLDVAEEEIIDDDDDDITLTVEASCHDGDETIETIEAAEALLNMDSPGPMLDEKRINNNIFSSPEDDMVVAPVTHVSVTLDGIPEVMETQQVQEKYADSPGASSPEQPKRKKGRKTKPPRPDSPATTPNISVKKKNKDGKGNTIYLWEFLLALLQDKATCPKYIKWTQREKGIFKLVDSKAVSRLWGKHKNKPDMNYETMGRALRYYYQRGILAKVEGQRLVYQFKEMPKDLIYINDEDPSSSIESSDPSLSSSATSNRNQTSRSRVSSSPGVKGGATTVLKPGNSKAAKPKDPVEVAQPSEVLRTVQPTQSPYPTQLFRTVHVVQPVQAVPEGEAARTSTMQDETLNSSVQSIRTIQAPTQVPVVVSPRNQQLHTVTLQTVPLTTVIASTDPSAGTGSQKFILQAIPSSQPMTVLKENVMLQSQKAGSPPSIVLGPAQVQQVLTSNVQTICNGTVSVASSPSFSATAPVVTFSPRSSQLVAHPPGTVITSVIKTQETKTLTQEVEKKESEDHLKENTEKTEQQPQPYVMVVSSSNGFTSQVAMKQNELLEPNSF
The next assay concerns the target T4, EHF (Homo sapiens, UniProt Q9NZC4 1-300).
T4 sequence: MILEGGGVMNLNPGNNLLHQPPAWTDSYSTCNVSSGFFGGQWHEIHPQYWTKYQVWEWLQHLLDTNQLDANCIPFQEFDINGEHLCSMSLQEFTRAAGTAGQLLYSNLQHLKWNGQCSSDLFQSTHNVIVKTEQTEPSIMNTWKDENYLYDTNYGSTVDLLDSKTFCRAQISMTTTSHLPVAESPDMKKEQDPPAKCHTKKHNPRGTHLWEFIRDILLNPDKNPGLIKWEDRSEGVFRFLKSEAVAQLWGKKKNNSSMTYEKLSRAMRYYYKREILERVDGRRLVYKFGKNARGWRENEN
The following applies: protein: recombinant; tags: N-terminal GST; dsDNA, one strand shown. Put shortly: as §1

Another assay addresses T5, ELK3 (Homo sapiens, UniProt P41970 1-407).
T5 sequence: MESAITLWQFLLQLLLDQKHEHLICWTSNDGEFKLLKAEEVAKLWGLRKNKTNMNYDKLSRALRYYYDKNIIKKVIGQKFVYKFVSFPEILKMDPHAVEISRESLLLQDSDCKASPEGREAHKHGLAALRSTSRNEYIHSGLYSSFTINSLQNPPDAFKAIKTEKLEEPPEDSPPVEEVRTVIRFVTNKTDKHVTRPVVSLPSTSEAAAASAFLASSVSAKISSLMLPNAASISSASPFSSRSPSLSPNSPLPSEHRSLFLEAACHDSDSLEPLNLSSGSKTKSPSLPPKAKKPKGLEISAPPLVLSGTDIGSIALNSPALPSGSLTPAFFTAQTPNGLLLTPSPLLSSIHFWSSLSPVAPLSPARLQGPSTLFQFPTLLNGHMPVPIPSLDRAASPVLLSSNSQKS
The following applies: protein: recombinant; tags: N-terminal GST; dsDNA, one strand shown. In a few lines: as §1

The target in another assay is T6, FEV (Homo sapiens, UniProt Q99581 1-238).
T6 sequence: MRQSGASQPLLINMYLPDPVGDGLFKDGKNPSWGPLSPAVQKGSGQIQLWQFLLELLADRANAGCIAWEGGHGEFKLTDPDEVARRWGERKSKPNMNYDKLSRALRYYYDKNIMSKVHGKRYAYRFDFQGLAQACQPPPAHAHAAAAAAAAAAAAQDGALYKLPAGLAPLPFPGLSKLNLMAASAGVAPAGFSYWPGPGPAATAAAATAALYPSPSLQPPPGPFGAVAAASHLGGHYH
The following applies: protein: recombinant; tags: N-terminal GST; dsDNA, one strand shown. In a few lines: as §1

The target in a further assay is ETV5 (Homo sapiens, UniProt P41161 1-510). The following applies: protein: recombinant; tags: N-terminal GST; dsDNA, one strand shown. Put shortly:
as §1

Another assay concerns the target HSF1 (Homo sapiens, UniProt Q00613 1-529). The following applies: protein: recombinant; tags: N-terminal GST; chain copies: 3; dsDNA, one strand shown. In a few lines: as §1
A further assay concerns the target T7, SPIC (Homo sapiens, UniProt Q8N5J4 1-248).
T7 sequence: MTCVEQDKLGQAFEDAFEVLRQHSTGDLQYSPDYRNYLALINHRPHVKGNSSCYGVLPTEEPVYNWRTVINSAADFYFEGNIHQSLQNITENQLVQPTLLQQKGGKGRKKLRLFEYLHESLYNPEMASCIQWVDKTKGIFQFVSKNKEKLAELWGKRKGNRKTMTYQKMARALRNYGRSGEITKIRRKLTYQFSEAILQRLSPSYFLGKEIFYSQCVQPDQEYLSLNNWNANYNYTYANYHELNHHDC
Conditions: protein: recombinant; tags: N-terminal GST; dsDNA, one strand shown. Put shortly:
as §1

In a further assay the target is ELF4 (Homo sapiens, UniProt Q99607 1-663). The following applies: protein: recombinant; tags: N-terminal GST; dsDNA, one strand shown. In a few lines:
as §1

Another assay addresses T8, ELK4 (Homo sapiens, UniProt P28324-2 1-405).
T8 sequence: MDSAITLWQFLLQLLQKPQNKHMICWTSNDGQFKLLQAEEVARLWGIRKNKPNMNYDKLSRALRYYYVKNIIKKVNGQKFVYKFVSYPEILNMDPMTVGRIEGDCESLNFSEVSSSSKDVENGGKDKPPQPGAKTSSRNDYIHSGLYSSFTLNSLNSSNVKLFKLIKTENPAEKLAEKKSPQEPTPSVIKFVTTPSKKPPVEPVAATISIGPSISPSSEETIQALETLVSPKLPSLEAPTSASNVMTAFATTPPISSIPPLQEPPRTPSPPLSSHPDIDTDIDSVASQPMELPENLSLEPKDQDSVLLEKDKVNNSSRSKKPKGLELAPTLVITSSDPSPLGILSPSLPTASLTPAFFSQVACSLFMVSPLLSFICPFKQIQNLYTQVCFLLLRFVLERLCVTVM
The following applies: protein: recombinant; tags: N-terminal GST; dsDNA, one strand shown. In a few lines: as §1

The target in a further assay is T9, ETV2 (Homo sapiens, UniProt O00321 1-342).
T9 sequence: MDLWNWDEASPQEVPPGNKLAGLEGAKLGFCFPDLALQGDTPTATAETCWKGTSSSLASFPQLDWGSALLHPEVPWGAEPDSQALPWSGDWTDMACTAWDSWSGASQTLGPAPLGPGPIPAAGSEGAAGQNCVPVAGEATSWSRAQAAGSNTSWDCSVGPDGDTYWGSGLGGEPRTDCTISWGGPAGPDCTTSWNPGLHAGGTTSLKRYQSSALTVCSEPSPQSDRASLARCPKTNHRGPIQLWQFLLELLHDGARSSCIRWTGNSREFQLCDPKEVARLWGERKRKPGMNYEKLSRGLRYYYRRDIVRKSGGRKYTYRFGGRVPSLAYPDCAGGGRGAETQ
The following applies: protein: recombinant; tags: N-terminal GST; dsDNA, one strand shown. In a few lines: as §1

Another assay concerns the target T10, ELF3 (Homo sapiens, UniProt P78545 1-371).
T10 sequence: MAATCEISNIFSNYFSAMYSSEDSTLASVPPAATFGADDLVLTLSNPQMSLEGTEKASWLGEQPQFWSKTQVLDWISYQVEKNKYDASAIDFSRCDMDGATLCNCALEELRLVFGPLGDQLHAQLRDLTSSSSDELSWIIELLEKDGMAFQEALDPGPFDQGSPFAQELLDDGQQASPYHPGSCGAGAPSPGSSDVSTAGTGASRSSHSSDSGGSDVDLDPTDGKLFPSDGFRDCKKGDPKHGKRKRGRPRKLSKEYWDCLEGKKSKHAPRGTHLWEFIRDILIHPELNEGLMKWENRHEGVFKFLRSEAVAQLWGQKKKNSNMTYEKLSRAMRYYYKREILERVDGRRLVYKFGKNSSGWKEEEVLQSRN
The following applies: protein: recombinant; tags: N-terminal GST; dsDNA, one strand shown. Put shortly: as §1

A further assay concerns the target CRX (Homo sapiens, UniProt O43186 1-299). The following applies: protein: recombinant; tags: N-terminal GST; dsDNA, one strand shown. Put shortly: as §1
The target in a further assay is ETV1 (Homo sapiens, UniProt P50549 1-477). Conditions: protein: recombinant; tags: N-terminal GST; dsDNA, one strand shown. In a few lines:
as §1

ELF4, sequence (Q99607 whole entry): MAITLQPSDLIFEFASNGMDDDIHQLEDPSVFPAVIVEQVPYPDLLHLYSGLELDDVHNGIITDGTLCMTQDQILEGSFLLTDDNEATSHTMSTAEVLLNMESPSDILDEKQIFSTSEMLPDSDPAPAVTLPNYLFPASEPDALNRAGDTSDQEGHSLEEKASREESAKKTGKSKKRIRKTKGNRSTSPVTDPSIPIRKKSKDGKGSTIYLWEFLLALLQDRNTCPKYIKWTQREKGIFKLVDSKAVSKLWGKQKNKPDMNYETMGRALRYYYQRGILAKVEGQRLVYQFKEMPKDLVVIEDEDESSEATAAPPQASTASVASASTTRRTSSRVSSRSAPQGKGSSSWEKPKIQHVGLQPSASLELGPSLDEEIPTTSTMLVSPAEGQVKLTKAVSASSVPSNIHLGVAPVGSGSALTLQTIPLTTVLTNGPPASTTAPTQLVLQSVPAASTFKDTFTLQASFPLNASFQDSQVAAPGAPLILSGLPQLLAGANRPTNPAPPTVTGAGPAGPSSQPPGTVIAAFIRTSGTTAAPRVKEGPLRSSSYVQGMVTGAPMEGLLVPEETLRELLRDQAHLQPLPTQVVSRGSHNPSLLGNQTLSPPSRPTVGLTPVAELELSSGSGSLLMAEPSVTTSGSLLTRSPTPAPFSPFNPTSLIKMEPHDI
ETV5, sequence (P41161 whole entry): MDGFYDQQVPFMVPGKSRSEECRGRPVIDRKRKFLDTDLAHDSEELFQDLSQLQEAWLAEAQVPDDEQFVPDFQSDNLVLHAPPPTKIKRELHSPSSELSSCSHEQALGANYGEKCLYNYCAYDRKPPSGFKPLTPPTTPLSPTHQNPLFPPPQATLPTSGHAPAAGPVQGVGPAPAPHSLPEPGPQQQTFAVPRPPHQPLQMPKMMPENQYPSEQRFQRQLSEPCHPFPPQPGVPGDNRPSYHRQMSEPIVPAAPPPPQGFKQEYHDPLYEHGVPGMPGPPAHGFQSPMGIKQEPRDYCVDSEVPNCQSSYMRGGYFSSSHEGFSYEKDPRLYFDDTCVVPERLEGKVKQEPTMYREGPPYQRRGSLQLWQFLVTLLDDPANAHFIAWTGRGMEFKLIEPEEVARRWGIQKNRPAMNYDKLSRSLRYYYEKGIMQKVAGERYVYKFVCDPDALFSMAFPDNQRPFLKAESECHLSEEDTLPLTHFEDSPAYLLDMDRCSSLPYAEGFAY
ETV1, sequence (P50549 whole entry): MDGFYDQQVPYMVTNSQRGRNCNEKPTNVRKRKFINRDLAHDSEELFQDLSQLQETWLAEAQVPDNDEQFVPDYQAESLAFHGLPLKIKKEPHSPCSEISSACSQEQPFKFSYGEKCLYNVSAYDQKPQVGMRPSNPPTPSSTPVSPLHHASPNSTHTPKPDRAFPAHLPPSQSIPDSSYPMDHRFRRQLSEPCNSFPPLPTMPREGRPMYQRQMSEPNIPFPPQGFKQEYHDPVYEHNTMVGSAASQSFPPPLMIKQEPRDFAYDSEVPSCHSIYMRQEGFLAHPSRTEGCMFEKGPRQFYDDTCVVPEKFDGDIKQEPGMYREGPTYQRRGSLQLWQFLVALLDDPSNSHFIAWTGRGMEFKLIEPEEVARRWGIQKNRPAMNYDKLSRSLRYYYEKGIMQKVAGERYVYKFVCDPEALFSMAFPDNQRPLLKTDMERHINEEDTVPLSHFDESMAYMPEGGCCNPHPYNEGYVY
CRX, sequence (O43186 whole entry): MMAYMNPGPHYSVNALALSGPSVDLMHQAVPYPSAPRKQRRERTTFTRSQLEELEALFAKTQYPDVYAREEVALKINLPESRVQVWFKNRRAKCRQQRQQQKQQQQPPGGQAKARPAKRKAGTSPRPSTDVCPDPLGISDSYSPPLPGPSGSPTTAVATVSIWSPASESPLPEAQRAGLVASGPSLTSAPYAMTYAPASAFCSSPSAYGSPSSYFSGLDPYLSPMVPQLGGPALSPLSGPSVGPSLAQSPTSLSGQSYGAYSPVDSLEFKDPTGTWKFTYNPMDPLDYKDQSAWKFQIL
HSF1, sequence (Q00613 whole entry): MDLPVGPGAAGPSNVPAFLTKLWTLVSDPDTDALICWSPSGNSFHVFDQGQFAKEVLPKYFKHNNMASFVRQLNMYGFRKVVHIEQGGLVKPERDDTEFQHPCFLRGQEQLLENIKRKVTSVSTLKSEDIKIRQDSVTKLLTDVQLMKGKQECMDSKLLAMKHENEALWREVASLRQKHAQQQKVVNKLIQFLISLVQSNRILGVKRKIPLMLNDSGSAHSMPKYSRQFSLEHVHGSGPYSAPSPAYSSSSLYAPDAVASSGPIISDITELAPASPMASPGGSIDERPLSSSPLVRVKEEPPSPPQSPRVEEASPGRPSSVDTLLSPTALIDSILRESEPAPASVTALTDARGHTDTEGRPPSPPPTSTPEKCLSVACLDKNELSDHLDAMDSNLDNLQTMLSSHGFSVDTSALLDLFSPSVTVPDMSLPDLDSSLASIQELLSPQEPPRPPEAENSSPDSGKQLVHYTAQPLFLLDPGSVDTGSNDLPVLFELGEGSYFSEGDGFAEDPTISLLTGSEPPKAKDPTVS

Take TACAAG: the binding signal in the assay with FLI1 was 1.06 fold enrichment (6-mer frequency, TF over GST control); with ELK1, 1.03 fold enrichment (6-mer frequency, TF over GST control); with ERG, 1.04 fold enrichment (6-mer frequency, TF over GST control); with ELF1, 1.06 fold enrichment (6-mer frequency, TF over GST control); in the assay with EHF, 1.09 fold enrichment (6-mer frequency, TF over GST control); in the assay with ELK3, 1.04 fold enrichment (6-mer frequency, TF over GST control). The binding signal with FEV was 1.01 fold enrichment (6-mer frequency, TF over GST control); with ETV5 it was 1.15 fold enrichment (6-mer frequency, TF over GST control); with HSF1, 1.07 fold enrichment (6-mer frequency, TF over GST control); with SPIC, 1.17 fold enrichment (6-mer frequency, TF over GST control); with ELF4, 1.1 fold enrichment (6-mer frequency, TF over GST control); in the assay with ELK4, 1.16 fold enrichment (6-mer frequency, TF over GST control). In addition, the binding signal was 1.03 fold enrichment (6-mer frequency, TF over GST control) in the assay with ETV2; 1.23 fold enrichment (6-mer frequency, TF over GST control) with ELF3; 1.11 fold enrichment (6-mer frequency, TF over GST control) in the assay with CRX; 1.06 fold enrichment (6-mer frequency, TF over GST control) with ETV1.
